Laboratory results as given in PubChem BioAssay AID1159580 (chemical genetic matrix, 2015).
Out of some 5,500 compounds screened, about 2,000 (36%) were called active. Roughly 18% stayed inconclusive and do not appear here. The list shows a part of the results. Unmarked numbers belong to inactive results. Cut-off read from the data, not from the text of the source: active = normalized growth mostly below about 0.91 (no sharp cut-off); inconclusive = no clear call, values can overlap the other calls; inactive = mostly above about 0.92.

Test: chemical genetic growth profiling, strain panel (AID 1159580);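 note: tested at 20 µM; growth read once vehicle control cultures reached saturation at 30 °C; 1 = growth at the plate median or of vehicle wells; lower values mean less growth of the strain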
Conditions: S. cerevisiae deletion strains, growth OD

## COC1=C(OC)C(=O)c2ccccc2C1=O
Locus YAL040C, strain CLN3, active compounds read low
  normalized growth: 0.962
Locus YDR363W, strain ESC2, active compounds read low
  normalized growth: 0.734 (active)
Locus YER002W, strain NOP16, active compounds read low
  normalized growth: 0.985
Locus YGR078C, strain PAC10, active compounds read low
  normalized growth: 0.995
Locus YJR075W, strain HOC1, active compounds read low
  normalized growth: 0.998
Locus YMR263W, strain SAP30, active compounds read low
  normalized growth: 1.02
Locus YMR307W, strain GAS1, active compounds read low
  normalized growth: 0.886 (active)
Locus YNL153C, strain GIM3, active compounds read low
  normalized growth: 0.703 (active)
Locus YNL175C, strain NOP13, active compounds read low
  normalized growth: 0.978
Locus YNL197C, strain WHI3, active compounds read low
  normalized growth: 0.941
Locus YNL224C, strain SQS1, active compounds read low
  normalized growth: 0.977
Locus YOR083W, strain WHI5 (second series), active compounds read low
  normalized growth: 0.883

## O=C1C=CC(=O)c2ccccc21
Locus YAL021C, strain ccr4, active compounds read low
  normalized growth: 0.0676 (active)
Locus YAL026C, strain drs2, active compounds read low
  normalized growth: 0.0697 (active)
Locus YAL030W, strain snc1, active compounds read low
  normalized growth: 0.0571 (active)
Locus YBL061C, strain skt5, active compounds read low
  normalized growth: 0.0618 (active)
Locus YBR009C, strain hhf1, active compounds read low
  normalized growth: 0.064 (active)
Locus YBR023C, strain chs3, active compounds read low
  normalized growth: 0.0634 (active)
Locus YBR171W, strain sec66, active compounds read low
  normalized growth: 0.0895 (active)
Locus YBR231C, strain swc5, active compounds read low
  normalized growth: 0.0652 (active)
Locus YBR279W, strain paf1, active compounds read low
  normalized growth: 0.0871 (active)
Locus YCL011C, strain gbp2, active compounds read low
  normalized growth: 0.0594 (active)
Locus YCL016C, strain dcc1, active compounds read low
  normalized growth: 0.0722 (active)
Locus YCL061C, strain MRC1, active compounds read low
  normalized growth: 0.0703 (active)
Locus YCL069W, strain vba3, active compounds read low
  normalized growth: 0.0688 (active)
Locus YCR088W, strain abp1, active compounds read low
  normalized growth: 0.0699 (active)
Locus YDL005C, strain med2, active compounds read low
  normalized growth: 0.0758 (active)
Locus YDL040C, strain nat1, active compounds read low
  normalized growth: 0.0706 (active)
Locus YDR001C, strain nth1, active compounds read low
  normalized growth: 0.0722 (active)
Locus YDR069C, strain doa4, active compounds read low
  normalized growth: 0.0698 (active)
Locus YDR137W, strain rgp1, active compounds read low
  normalized growth: 0.288 (active)
Locus YDR159W, strain sac3, active compounds read low
  normalized growth: 0.36 (active)
Locus YDR195W, strain ref2
  normalized growth: 0.13 (active)
Locus YDR297W, strain sur2, active compounds read low
  normalized growth: 0.0592 (active)
Locus YDR334W, strain swr1, active compounds read low
  normalized growth: 0.0769 (active)
Locus YDR335W, strain msn5, active compounds read low
  normalized growth: 0.0683 (active)
Locus YDR392W, strain spt3, active compounds read low
  normalized growth: 0.109 (active)
Locus YEL003W, strain gim4, active compounds read low
  normalized growth: 0.0565 (active)
Locus YEL037C, strain rad23, active compounds read low
  normalized growth: 0.0781 (active)
Locus YEL061C, strain CIN8 (second series), active compounds read low
  normalized growth: 0.0717 (active)
Locus YER015W, strain faa2, active compounds read low
  normalized growth: 0.0627 (active)
Locus YER016W, strain bim1, active compounds read low
  normalized growth: 0.0642 (active)
Locus YER111C, strain swi4, active compounds read low
  normalized growth: 0.917
Locus YER155C, strain BEM2 (second series), active compounds read low
  normalized growth: 0.107 (active)
Locus YFR010W, strain ubp6, active compounds read low
  normalized growth: 0.0794 (active)
Locus YGL167C, strain pmr1, active compounds read low
  normalized growth: 0.0772 (active)
Locus YGL173C, strain kem1, active compounds read low
  normalized growth: 0.0709 (active)
Locus YGL227W, strain vid30, active compounds read low
  normalized growth: 0.0707 (active)
Locus YGL240W, strain doc1, active compounds read low
  normalized growth: 0.0798 (active)
Locus YGL253W, strain hxk2, active compounds read low
  normalized growth: 0.0667 (active)
Locus YHR013C, strain ard1, active compounds read low
  normalized growth: 0.138 (active)
Locus YHR027C, strain rpn1, active compounds read low
  normalized growth: 0.0646 (active)
Locus YHR030C, strain SLT2, active compounds read low
  normalized growth: 0.102 (active)
Locus YHR079C, strain IRE1, active compounds read low
  normalized growth: 0.12 (active)
Locus YHR142W, strain chs7, active compounds read low
  normalized growth: 0.0814 (active)
Locus YJL092W, strain hpr5, active compounds read low
  normalized growth: 0.074 (active)
Locus YJL095W, strain BCK1 (second series), active compounds read low
  normalized growth: 0.0589 (active)
Locus YJL095W, strain BCK1, active compounds read low
  normalized growth: 0.116 (active)
Locus YJL115W, strain asf1, active compounds read low
  normalized growth: 0.0842 (active)
Locus YJL129C, strain trk1, active compounds read low
  normalized growth: 0.951
Locus YJL154C, strain vps35, active compounds read low
  normalized growth: 0.0701 (active)
Locus YJL164C, strain tpk1, active compounds read low
  normalized growth: 0.0603 (active)
Locus YJL166W, strain qcr8, active compounds read low
  normalized growth: 0.0677 (active)
Locus YJL187C, strain SWE1, active compounds read low
  normalized growth: 0.0597 (active)
Locus YJR066W, strain TOR1, active compounds read low
  normalized growth: 0.116 (active)
Locus YKL160W, strain elf1, active compounds read low
  normalized growth: 0.0712 (active)
Locus YKR026C, strain gcn3, active compounds read low
  normalized growth: 0.0708 (active)
Locus YKR091W, strain srl3, active compounds read low
  normalized growth: 0.0627 (active)
Locus YLL001W, strain dnm1, active compounds read low
  normalized growth: 0.071 (active)
Locus YLL026W, active compounds read low
  normalized growth: 0.0579 (active)
Locus YLL041C, strain sdh2, active compounds read low
  normalized growth: 0.0596 (active)
Locus YLR027C, strain aat2, active compounds read low
  normalized growth: 0.0574 (active)
Locus YLR113W, strain HOG1, active compounds read low
  normalized growth: 0.135 (active)
Locus YLR221C, strain rsa3, active compounds read low
  normalized growth: 0.0579 (active)
Locus YLR258W, strain gsy2, active compounds read low
  normalized growth: 0.0611 (active)
Locus YLR262C, strain YPT6 (second series), active compounds read low
  normalized growth: 0.0853 (active)
Locus YLR320W, strain mms22, active compounds read low
  normalized growth: 0.0864 (active)
Locus YLR342W, strain FKS1, active compounds read low
  normalized growth: 0.0683 (active)
Locus YLR357W, strain rsc2, active compounds read low
  normalized growth: 0.137 (active)
Locus YLR370C, strain arc18, active compounds read low
  normalized growth: 0.0746 (active)
Locus YLR384C, strain iki3, active compounds read low
  normalized growth: 0.0643 (active)
Locus YML120C, strain ndi1, active compounds read low
  normalized growth: 0.827 (active)
Locus YMR058W, strain fet3, active compounds read low
  normalized growth: 0.0712 (active)
Locus YMR125W, strain sto1, active compounds read low
  normalized growth: 0.0829 (active)
Locus YMR129W, active compounds read low
  normalized growth: 0.0615 (active)
Locus YMR205C, strain PFK2, active compounds read low
  normalized growth: 0.092 (active)
Locus YMR231W, strain pep5, active compounds read low
  normalized growth: 0.0667 (active)
Locus YNL071W, strain lat1, active compounds read low
  normalized growth: 0.0615 (active)
Locus YNL183C, strain NPR1, active compounds read low
  normalized growth: 0.338 (active)
Locus YNL209W, strain ssb2, active compounds read low
  normalized growth: 0.0608 (active)
Locus YNL248C, strain rpa49, active compounds read low
  normalized growth: 0.0841 (active)
Locus YNL322C, strain KRE1 (second series), active compounds read low
  normalized growth: 0.0674 (active)
Locus YNR049C, strain mso1, active compounds read low
  normalized growth: 0.0752 (active)
Locus YOR001W, strain rrp6, active compounds read low
  normalized growth: 0.0696 (active)
Locus YOR070C, strain gyp1, active compounds read low
  normalized growth: 0.0608 (active)
Locus YOR080W, strain dia2, active compounds read low
  normalized growth: 0.114 (active)
Locus YOR083W, strain WHI5, active compounds read low
  normalized growth: 0.0702 (active)
Locus YOR106W, strain vam3, active compounds read low
  normalized growth: 0.0684 (active)
Locus YOR231W, strain MKK1, active compounds read low
  normalized growth: 0.111 (active)
Locus YOR265W, strain rbl2, active compounds read low
  normalized growth: 0.0588 (active)
Locus YOR270C, strain vph1, active compounds read low
  normalized growth: 0.124 (active)
Locus YOR290C, strain snf2, active compounds read low
  normalized growth: 0.842 (active)
Locus YPL051W, strain arl3, active compounds read low
  normalized growth: 0.0626 (active)
Locus YPL078C, strain atp4, active compounds read low
  normalized growth: 0.41 (active)
Locus YPL106C, strain sse1, active compounds read low
  normalized growth: 0.0998 (active)
Locus YPL240C, strain hsp82, active compounds read low
  normalized growth: 0.0586 (active)
Locus YPL256C, strain CLN2, active compounds read low
  normalized growth: 0.128 (active)
